Assay results as given in the supplement of paper PMC8728848.
Many of the other results were omitted from the sample, so the strongest signals are more common in it than they were.

Tests used:
Assay in all cases: glycan array binding signal (z-score within array); higher = stronger binding
Details in all cases: glycan notation: IUPAC condensed, linker removed
[1] = molecular target: Fuc(a1-2)Gal(b1-3)GlcNAc(b1-3)GalNAc
Summary of the method: (§1)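 From the Consortium for Functional Glycomics database, 3228 arrays were curated, keeping only those whose protein sequence was available. Binding is given as a within-array Z-score averaged across arrays sharing a protein sequence and across linkers. Negative Z-scores can be read as non-binding.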

[2] = molecular target: Fuc(a1-2)Gal(b1-4)GlcNAc
Summary of the method: as §1

[3] = molecular target: Fuc(a1-2)Gal(b1-4)GlcNAc(b1-3)Gal(b1-4)GlcNAc
Summary of the method: as §1

[4] = molecular target: Fuc(a1-2)Gal6S(b1-3)GlcNAc6S
Summary of the method: as §1

[5] = molecular target: Fuc(a1-2)[Gal(a1-3)]Gal(b1-4)[Fuc(a1-3)]GlcNAc(b1-3)GalNAc
Summary of the method: as §1

[6] = molecular target: Fuc(a1-2)[GalNAc(a1-3)]Gal(b1-4)GlcNAc(b1-2)Man
Summary of the method: as §1

[7] = molecular target: Fuc(a1-3)[Gal(b1-4)]GlcNAc(b1-2)Man(a1-3)[Fuc(a1-3)[Gal(b1-4)]GlcNAc(b1-2)Man(a1-6)]Man(b1-4)GlcNAc(b1-4)GlcNAc
Summary of the method: as §1

[8] = molecular target: Fuc(a1-3)[Gal(b1-4)]GlcNAc(b1-6)[Gal(b1-3)GlcNAc(b1-3)]Gal(b1-4)Glc
Summary of the method: as §1

[9] = molecular target: Fuc(a1-3)[GalNAc(b1-4)]GlcNAc6S
Summary of the method: as §1

[10] = molecular target: Gal(a1-3)Gal(b1-3)GlcNAc(b1-3)GalNAc
Summary of the method: as §1

[11] = molecular target: Gal(a1-3)Gal(b1-4)Glc
Summary of the method: as §1

[12] = molecular target: Gal(a1-4)Gal(b1-3)GlcNAc(b1-2)Man(a1-3)[Gal(a1-4)Gal(b1-3)GlcNAc(b1-2)Man(a1-6)]Man(b1-4)GlcNAc(b1-4)GlcNAc
Summary of the method: as §1

[13] = molecular target: Gal(b1-3)GlcNAc(b1-2)Man
Summary of the method: as §1

[14] = molecular target: Gal(b1-3)[Fuc(a1-4)]GlcNAc(b1-3)Gal(b1-3)[Fuc(a1-4)]GlcNAc
Summary of the method: as §1

[15] = molecular target: Gal(b1-3)[Neu5Ac(b2-6)]GalNAc
Summary of the method: as §1

[16] = molecular target: Gal(b1-4)GlcNAc(b1-2)Man(a1-3)[Gal(b1-4)GlcNAc(b1-2)Man(a1-6)][GlcNAc(b1-4)]Man(b1-4)GlcNAc(b1-4)[Fuc(a1-6)]GlcNAc
Summary of the method: as §1

[17] = molecular target: Gal(b1-4)GlcNAc(b1-2)[Gal(b1-4)GlcNAc(b1-4)]Man(a1-3)[GlcNAc(b1-4)][Gal(b1-4)GlcNAc(b1-2)Man(a1-6)]Man(b1-4)GlcNAc(b1-4)GlcNAc
Summary of the method: as §1

[18] = molecular target: Gal(b1-4)GlcNAc(b1-3)Gal(b1-4)GlcNAc(b1-2)Man(a1-3)[Gal(b1-4)GlcNAc(b1-3)Gal(b1-4)GlcNAc(b1-2)Man(a1-6)]Man(b1-4)GlcNAc(b1-4)[Fuc(a1-6)]GlcNAc
Summary of the method: as §1

[19] = molecular target: Gal(b1-4)GlcNAc(b1-3)Gal(b1-4)GlcNAc(b1-3)Gal(b1-4)GlcNAc(b1-3)Gal(b1-4)GlcNAc(b1-3)Gal(b1-4)GlcNAc(b1-2)Man(a1-3)[Gal(b1-4)GlcNAc(b1-3)Gal(b1-4)GlcNAc(b1-3)Gal(b1-4)GlcNAc(b1-3)Gal(b1-4)GlcNAc(b1-3)Gal(b1-4)GlcNAc(b1-2)Man(a1-6)]Man(b1-4)GlcNAc(b1-4)GlcNAc
Summary of the method: as §1

[20] = molecular target: Gal(b1-4)GlcNAc(b1-3)Gal(b1-4)GlcNAc(b1-3)Gal(b1-4)GlcNAc(b1-3)Gal(b1-4)GlcNAc(b1-3)Gal(b1-4)GlcNAc(b1-2)Man(a1-3)[Gal(b1-4)GlcNAc(b1-3)Gal(b1-4)GlcNAc(b1-3)Gal(b1-4)GlcNAc(b1-3)Gal(b1-4)GlcNAc(b1-3)Gal(b1-4)GlcNAc(b1-2)Man(a1-6)]Man(b1-4)GlcNAc(b1-4)[Fuc(a1-6)]GlcNAc
Summary of the method: as §1

[21] = molecular target: Gal(b1-4)GlcNAc(b1-6)[Gal(b1-4)GlcNAc(b1-3)]GalNAc
Summary of the method: as §1

[22] = molecular target: Gal3S(b1-4)GlcNAc
Summary of the method: as §1

[23] = molecular target: Gal3S(b1-4)[Fuc(a1-3)]GlcNAc6S
Summary of the method: as §1

[24] = molecular target: Gal3S4S(b1-4)GlcNAc
Summary of the method: as §1

[25] = molecular target: Gal3S6S(b1-4)GlcNAc
Summary of the method: as §1

[26] = molecular target: Gal3S6S(b1-4)GlcNAc6S
Summary of the method: as §1

[27] = molecular target: Gal6S(b1-3)GlcNAc6S
Summary of the method: as §1

[28] = molecular target: Gal6S(b1-4)Glc6S
Summary of the method: as §1

[29] = molecular target: Gal6S(b1-4)GlcNAc6S
Summary of the method: as §1

[30] = molecular target: GalNAc3S(b1-4)[Fuc(a1-3)]GlcNAc
Summary of the method: as §1

[31] = molecular target: GalNAc4S6S(b1-4)GlcNAc
Summary of the method: as §1

[32] = molecular target: GlcNAc(a1-4)Gal(b1-3)GlcNAc
Summary of the method: as §1

[33] = molecular target: GlcNAc(b1-2)Man(a1-3)[GlcNAc(b1-4)][GlcNAc(b1-2)Man(a1-6)]Man(b1-4)GlcNAc(b1-4)GlcNAc
Summary of the method: as §1

[34] = molecular target: GlcNAc(b1-3)Gal(b1-4)GlcNAc(b1-3)Gal(b1-4)GlcNAc(b1-2)Man(a1-3)[GlcNAc(b1-3)Gal(b1-4)GlcNAc(b1-3)Gal(b1-4)GlcNAc(b1-2)Man(a1-6)]Man(b1-4)GlcNAc(b1-4)[Fuc(a1-6)]GlcNAc
Summary of the method: as §1

[35] = molecular target: GlcNAc(b1-4)GlcNAc(b1-4)GlcNAc(b1-4)GlcNAc(b1-4)GlcNAc
Summary of the method: as §1

[36] = molecular target: GlcNAc(b1-4)[GlcNAc(b1-6)]GalNAc
Summary of the method: as §1

[37] = molecular target: Kdn(a2-3)Gal(b1-3)GalNAc
Summary of the method: as §1

[38] = molecular target: Kdn(a2-3)Gal(b1-4)Glc
Summary of the method: as §1

[39] = molecular target: Man(a1-2)Man(a1-3)Man
Summary of the method: as §1

[40] = molecular target: Neu5Ac(a2-3)Gal(b1-3)GalNAc
Summary of the method: as §1

[41] = molecular target: Neu5Ac(a2-3)Gal(b1-3)GlcNAc(b1-4)Gal(b1-4)Glc
Summary of the method: as §1

[42] = molecular target: Neu5Ac(a2-3)Gal(b1-4)GlcNAc(b1-2)[Neu5Ac(a2-3)Gal(b1-4)GlcNAc(b1-6)]Man(a1-6)[Neu5Ac(a2-3)Gal(b1-4)GlcNAc(b1-2)Man(a1-3)][GlcNAc(b1-4)]Man(b1-4)GlcNAc(b1-4)GlcNAc
Summary of the method: as §1

[43] = molecular target: Neu5Ac(a2-3)Gal(b1-4)GlcNAc(b1-3)Gal(b1-4)GlcNAc(b1-3)Gal(b1-4)GlcNAc
Summary of the method: as §1

[44] = molecular target: Neu5Ac(a2-3)Gal(b1-4)GlcNAc(b1-3)Gal(b1-4)GlcNAc(b1-3)Gal(b1-4)GlcNAc(b1-2)Man(a1-3)[Neu5Ac(a2-3)Gal(b1-4)GlcNAc(b1-3)Gal(b1-4)GlcNAc(b1-3)Gal(b1-4)GlcNAc(b1-2)Man(a1-6)]GalNAc
Summary of the method: as §1

[45] = molecular target: Neu5Ac(a2-3)Gal(b1-4)GlcNAc(b1-3)[Neu5Ac(a2-3)Gal(b1-4)GlcNAc(b1-6)]GalNAc
Summary of the method: as §1

[46] = molecular target: Neu5Ac(a2-3)Gal(b1-4)GlcNAc6S
Summary of the method: as §1

[47] = molecular target: Neu5Ac(a2-3)Gal(b1-4)[Fuc(a1-3)]GlcNAc(b1-3)Gal
Summary of the method: as §1

[48] = molecular target: Neu5Ac(a2-3)Gal(b1-4)[Fuc(a1-3)]GlcNAc(b1-3)Gal(b1-4)[Fuc(a1-3)]GlcNAc(b1-3)Gal(b1-4)[Fuc(a1-3)]GlcNAc
Summary of the method: as §1

[49] = molecular target: Neu5Ac(a2-6)Gal(b1-4)GlcNAc(b1-2)Man(a1-6)[Gal(b1-4)GlcNAc(b1-2)Man(a1-3)]Man(b1-4)GlcNAc(b1-4)GlcNAc
Summary of the method: as §1

[50] = molecular target: Neu5Ac(a2-8)Neu5Ac(a2-3)[GalNAc(b1-4)]Gal(b1-4)Glc
Summary of the method: as §1

[51] = molecular target: Neu5Ac(b2-6)Gal(b1-4)GlcNAc
Summary of the method: as §1

B1: CrataBL (Crataeva tapia), C0HJA4 (protein)
chain: AILTGVPYYILPSTSRAGFSPDNLRKNTSQLSCPLDLITQLRFPRRIGVPVIFTPQNSSLKVVPLSHNLNIHTCSDLWFCPESKIWTVKSSLTHGGSVVTTGGTFRSLGSWFRIERHGDSYKLVHCPRGSTPCRDVGIETVGGGGRRYLAPRDRPLAVRFTRASG
glycan array binding signal (z-score) [1]: -0.444
glycan array binding signal (z-score) [2]: -0.486
glycan array binding signal (z-score) [3]: -0.497
glycan array binding signal (z-score) [4]: 5.81
glycan array binding signal (z-score) [5]: -0.054
glycan array binding signal (z-score) [6]: -0.507
glycan array binding signal (z-score) [7]: -0.41
glycan array binding signal (z-score) [8]: -0.443
glycan array binding signal (z-score) [9]: 0.386
glycan array binding signal (z-score) [10]: -0.383
glycan array binding signal (z-score) [11]: -0.243
glycan array binding signal (z-score) [12]: -0.451
glycan array binding signal (z-score) [13]: -0.207
glycan array binding signal (z-score) [14]: -0.412
glycan array binding signal (z-score) [15]: -0.333
glycan array binding signal (z-score) [16]: -0.533
glycan array binding signal (z-score) [17]: -0.465
glycan array binding signal (z-score) [18]: -0.376
glycan array binding signal (z-score) [19]: -0.247
glycan array binding signal (z-score) [20]: -0.276
glycan array binding signal (z-score) [21]: -0.237
glycan array binding signal (z-score) [22]: -0.021
glycan array binding signal (z-score) [23]: 5.22
glycan array binding signal (z-score) [24]: 2.38
glycan array binding signal (z-score) [25]: 3.14
glycan array binding signal (z-score) [26]: 11.7
glycan array binding signal (z-score) [27]: 6.61
glycan array binding signal (z-score) [28]: 2.96
glycan array binding signal (z-score) [29]: 5.29
glycan array binding signal (z-score) [30]: 0.423
glycan array binding signal (z-score) [31]: 5.23
glycan array binding signal (z-score) [32]: -0.374
glycan array binding signal (z-score) [33]: -0.23
glycan array binding signal (z-score) [34]: -0.076
glycan array binding signal (z-score) [35]: -0.186
glycan array binding signal (z-score) [36]: -0.434
glycan array binding signal (z-score) [37]: 0.64
glycan array binding signal (z-score) [38]: 0.084
glycan array binding signal (z-score) [39]: -0.472
glycan array binding signal (z-score) [40]: 0.131
glycan array binding signal (z-score) [41]: -0.112
glycan array binding signal (z-score) [42]: -0.386
glycan array binding signal (z-score) [43]: -0.389
glycan array binding signal (z-score) [44]: 2.17
glycan array binding signal (z-score) [45]: 0.163
glycan array binding signal (z-score) [46]: 2.07
glycan array binding signal (z-score) [47]: -0.448
glycan array binding signal (z-score) [48]: -0.51
glycan array binding signal (z-score) [49]: 0.067
glycan array binding signal (z-score) [50]: 0.475
glycan array binding signal (z-score) [51]: -0.387
